From PubChem
This is a sample that favours compounds with a hit; in the whole collection about 2.6% have one here.
Cruzain Triton = cruzain (T. cruzi) inhibition with detergent; purified cruzain, Z-FR-AMC fluorescence, 0.01% Triton; Potency, µM, inactives show max response, negative = inhibition, most hits filed as inhibitors; actives 0.43% (n = 200,000);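 note: plate controls were neutral wells for no effect and buffer without enzyme for full effect; nearly all actives have a fitted effect of over 40% in size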
Target sequence (P25779 123-467 limits assumed): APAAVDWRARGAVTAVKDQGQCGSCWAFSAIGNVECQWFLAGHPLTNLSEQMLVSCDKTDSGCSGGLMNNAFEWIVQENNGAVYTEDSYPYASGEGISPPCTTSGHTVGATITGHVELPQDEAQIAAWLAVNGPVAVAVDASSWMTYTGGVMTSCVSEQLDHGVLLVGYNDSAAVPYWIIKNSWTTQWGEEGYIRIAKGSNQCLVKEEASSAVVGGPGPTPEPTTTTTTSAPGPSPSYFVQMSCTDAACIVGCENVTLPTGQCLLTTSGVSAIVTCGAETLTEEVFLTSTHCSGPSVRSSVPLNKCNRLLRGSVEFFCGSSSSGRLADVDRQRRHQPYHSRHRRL
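15 min RT preincubation of 1.5 nM cruzain with compound, then 2 uM Z-FR-AMC added; kinetic AMC fluorescence, 60 s delta. Triton X-100 0.01%, pH 5.5.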
Cruzain inh noDet = inhibitors of Trypanosoma cruzi cruzain without detergent; purified cruzain, Z-FR-AMC fluorescence, no detergent; AID 1476; P25779; actives 2.3% (n = 200,000); Potency, µM, without a hit: max response, negative = inhibition, most hits filed as inhibitors;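 note: plate controls were enzyme without inhibitor for no effect and buffer without enzyme for full effect; nearly all actives have a fitted effect of over 40% in size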
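Detergent-free condition (0.00005% Triton X-100) in acetate buffer pH 5.5 with DTT. 1.5 nM enzyme and compound were pre-mixed 15 min, then 2 uM Z-FR-AMC substrate added; reaction progress from fluorescence change between first and third reads (60 s).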
* marks the source's active call; other numbers are inactive results; ? = inconclusive. Calls come from the whole dose curve; as a rule, active = well fitted curve in the direction sought with a large enough effect; inconclusive = small, poorly fitted or top-dose-only effect, or another doubt; inactive = no such curve, though single readings can be large; an effect the other way counts as inactive or inconclusive. Potency is the fitted concentration of half-maximal effect.

SMILES | Cruzain Triton | Cruzain inh noDet
CCOC(=O)c1sc(NC(=O)CSc2nncs2)c(C(=O)OCC)c1C | -9% | ?
Cc1cccc(NS(=O)(=O)c2ccc3oc(=O)c4ncn(C)c4c3c2)c1C | -2% | 20%
O=C(c1cc(C(=O)NCc2ccc(Cl)cc2)c(=O)n(Cc2ccc(Cl)cc2)c1)c1cc(F)ccc1O | -4% | 16µM*
CC1(C)CC(=O)c2cc(NC(=O)c3ccccc3)c(=O)oc2C1 | -3% | -10%
Cc1ccc(OCCCSc2nc(-c3ccc(C(C)(C)C)cc3)nc3cc(=O)[nH]n23)cc1C | -1% | ?
COc1ccccc1-n1c(SCC(=O)Nc2ccc(F)cc2)nc2c(c1=O)SCC2 | -28% | -18%
COc1ccc(C(=O)c2sc3nc(C)cc(-c4cccs4)c3c2N)cc1 | -5% | ?
CCC(C)c1ccc2oc(-c3ccc(NC(=O)c4ncn[nH]4)cc3)nc2c1 (stereo not given) | -10% | 4µM*
Cc1ccc(NC(=O)CN2C(=O)S/C(=C\C(=O)Nc3ccc(Cl)cc3)C2=O)cc1 | 0% | 10µM*
CC(C)[C@@H](CC(=O)N[C@@H]1CCNC[C@H]1C(=O)N[C@H](CC(=O)N[C@@H](CCC(=O)O)CC(=O)O)Cc1c[nH]c2ccccc12)NC(=O)C[C@H](CO)NC(=O)[C@@H]1CNCC[C@H]1N | 1% | 7%
CCC(=O)Nc1nnc(Sc2ccc(N(C)C)cc2)s1 | 1% | -12%
CCCCNC(=O)C1=CC(c2ccc3c(c2)OCO3)=NS(=O)(=O)N1C | -4% | -12%
NC(=S)NNC(=O)Nc1ccc(Cl)c(Cl)c1 | 3.2µM* | 2µM*
Cc1nn(C)c2c1c(C(F)(F)F)cc(=O)n2C(C)C(=O)N1CCN(c2ccccc2)CC1 (stereo not given) | -3% | ?
Fc1ccccc1/C=N/NC(=S)Nc1ccc(Cl)cc1Cl | 1% | 10µM*
COc1ccc(C(=O)Nc2ccc3c(c2)Cc2ccccc2-3)cc1 | 6% | 10µM*
Cc1cc(NC(=O)CCCN2C(=O)/C(=C/c3cccs3)SC2=S)no1 | -5% | ?
CCCc1cc2c(n1CCc1ccc(Cl)cc1)C(C)C1CN(C(=O)c3ccccc3)C(C)(C(=O)OC)C21 (stereo not given) | -6% | ?
C=CCn1c2ccccc2c2nnc(SC(CC)C(=O)Nc3sc4c(c3C#N)CCCC4)nc21 (stereo not given) | -4% | 25µM*
Cc1ccc(OCC(=O)Nc2ccc3nc(SCC(=O)Nc4ccc(C)cc4C)sc3c2)cc1 | -2% | 1%
COc1ccc(Cl)cc1Nc1ccc2cc(S(=O)(=O)N3CCCCC3)ccc2n1 | -1% | 25µM*
CCCCCOc1ccccc1CN1C(=O)C(=O)c2cc(C)ccc21 | -1% | 0%
O=C(Nc1ccc(/C=C/c2nc3ccccc3o2)cc1)c1cccc(C(F)(F)F)c1 | -6% | 7.9µM*
Cc1cccc(CNC(=O)CN2C(=O)C3CCCCN3c3ccc(C(=O)N4CCCC4)cc32)c1 (stereo not given) | -1% | -3%
COc1ccc(OC)c(C2CC(=O)c3c([nH]c(C(=O)OCc4ccc(C)cc4)c3C)C2)c1 (stereo not given) | -3% | 1%
SMILES | Cruzain Triton | Cruzain inh noDet
O=C(COC(=O)/C=C/c1nc2ccccc2s1)Nc1cccc2ccccc12 | -5% | 6.3µM*
NC(N)=NCCN=C(N)N | 1% | 8%
CCOC(=O)c1ccc(N2Cc3ccccc3C2=N)cc1 | 1% | -21%
COc1cc(N=c2ssnc2Cl)c(OC)cc1Cl | -11% | 25µM*
Cc1ccc(-n2nnc(-c3nsc(NC(=O)c4ccccc4C)n3)c2C)cc1Cl | -2% | -5%
CCOc1ccccc1C(=O)NCc1ccc2c(c1)OCO2 | 2% | -8%
O=C(Nc1ccc(Cl)cc1Cl)c1ccc(-c2ccccc2)cc1 | 0% | 25µM*
COc1cc(NC(=S)NC(=O)c2ccccc2C)ccc1NC(=O)c1cccs1 | 1% | -21%
CN1CCc2cc3c(cc2[C@@H]1[C@@H]1C(=O)Oc2c1ccc1c2OCO1)OCO3 | 8% | -12%
CC(C)c1ccc2oc(-c3ccc(NC(=O)c4ncn[nH]4)cc3)nc2c1 | -8% | 13µM*
Cc1ccc(C)c(CN2C(=O)c3ccccc3S(=O)(=O)c3ccc(C(=O)N4CCN(C)CC4)cc32)c1 | 1% | 1%
COc1ccccc1NS(=O)(=O)c1ccc(N/N=C/c2c(C)nn(-c3ccccc3)c2N2CCCC2)c([N+](=O)[O-])c1 | -1% | 3.2µM*
O=c1[nH]c(SCc2cccc([N+](=O)[O-])c2)nc2nc[nH]c12 | 2% | 6%
O=C(NCc1ccc2c(c1)OCO2)c1cccc(C(=O)NCc2ccc3c(c2)OCO3)c1 | -2% | 0%
COc1ccc(CC(=O)NCC(c2cccs2)S(=O)(=O)c2ccc(Cl)cc2)cc1 (stereo not given) | 1% | 2%
COc1ccccc1NS(=O)(=O)c1cc([N+](=O)[O-])ccc1N/N=C/c1c[nH]c2ccccc12 | 6% | 10µM*
COc1ccccc1C(=O)NCC(=O)OC(C)C(=O)NC(=O)NC1CCCCC1 (stereo not given) | 8.9µM* | 10µM*
CCOc1ccc(C(=O)c2cn(Cc3ccc(OC)cc3)c3cc(OC)c(OC)cc3c2=O)cc1 | -5% | ?
CCNc1ncc2nc(C)c(=O)n(C)c2n1 | -14% | -22%
O=C(Cc1csc(Nc2nc(=S)[nH]c3ccccc23)n1)NCc1cccc(Cl)c1 | 2% | 4µM*
CC[C@](N)(C(=O)O)C(C)C | 4% | 24%
C[C@H](O)CON1C(=O)c2ccccc2C1=O | 2% | -3%
COc1ccccc1C(=O)NCC(=O)OCc1ccc(Br)cc1 | -19% | -11%
CCOc1ccc(OCCN2C(=O)NC(Cc3c[nH]c4ccccc34)C2=O)cc1 (stereo not given) | -3% | 4%
O=C(Nc1ccc(Cl)c(C(F)(F)F)c1)c1ccc2c(c1)CCN2S(=O)(=O)c1ccccc1 | 0% | 25µM*
SMILES | Cruzain Triton | Cruzain inh noDet
Fc1ccc(COc2ccc(Cl)cc2/C=N/Nc2nc(N3CCCC3)nc(N3CCCC3)n2)cc1 | -2% | 5µM*
O=C(CSc1nc2ccc(Cl)cc2[nH]1)NC1CCCc2ccccc21 (stereo not given) | -10% | -1%
Cc1ccc(C2CC(=O)n3nc(-c4ccc(F)cc4)nc3S2)cc1 (stereo not given) | -3% | -2%
Cc1cccc(N2CCN(C(=O)c3cnn(-c4cccc(Cl)c4C)c3C3CCNCC3)CC2)c1C | -2% | 7%
Cc1cccc(NC(=O)C2CCCC2)c1 | -1% | 9%
CCOc1ccc(/C=C/c2nc(C#N)c(NCc3ccc(OC)cc3)o2)cc1 | -2% | 6%
Cn1c(NC(=S)Nc2ccccc2)nc2ccccc21 | 1% | ?
COc1ccc(NC(=O)NC(C(F)(F)F)C(F)(F)F)cc1 | -1% | -12%
N#C/C(=C\c1ccccc1[N+](=O)[O-])c1nc(C2CC2)cs1 | -7% | 7%
Cc1nn(-c2ccccc2)c(N2CCCC2)c1/C=N/n1cnc2scc(-c3ccccc3)c2c1=O | -1% | -3%
COc1cc(/C=N\Nc2ccc([N+](=O)[O-])cc2)ccc1OCC(=O)Nc1ccc(C)c(C)c1 | 0% | 4µM*
COc1cccc(-c2coc3ccc(Br)cc3c2=O)c1 | 8% | -12%
N#CCC(=N)N1CCN(c2ccc(Cl)cc2)CC1 | -1% | 13µM*
